The record followed here is PubChem BioAssay (Tox21).

Records with an inconclusive call do not appear. Entries that show only a call come without a potency. Activity calls are given as the source filed them. Unless noted, the call rests on the fitted dose curve.

Chain of 5-hydroxytryptamine receptor 2A (Homo sapiens) (P28223 whole entry, looked up): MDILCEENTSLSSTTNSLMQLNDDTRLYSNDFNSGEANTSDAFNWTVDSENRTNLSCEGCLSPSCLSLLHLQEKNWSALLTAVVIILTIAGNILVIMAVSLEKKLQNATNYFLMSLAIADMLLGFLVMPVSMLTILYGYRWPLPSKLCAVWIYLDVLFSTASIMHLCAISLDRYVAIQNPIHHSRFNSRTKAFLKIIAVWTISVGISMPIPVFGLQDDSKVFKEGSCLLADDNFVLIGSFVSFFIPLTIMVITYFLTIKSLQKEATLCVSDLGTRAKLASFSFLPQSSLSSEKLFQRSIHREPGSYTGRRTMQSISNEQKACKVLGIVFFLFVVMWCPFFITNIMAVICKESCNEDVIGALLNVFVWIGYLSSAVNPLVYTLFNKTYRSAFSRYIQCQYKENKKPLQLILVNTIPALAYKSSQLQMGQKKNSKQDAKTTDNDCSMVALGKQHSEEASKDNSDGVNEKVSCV

Tested on in one experiment: not listed separately
In words: p53 small molecule agonists, cell-based qHTS assay (AID 1963582; active means well fitted activation curve with a large enough effect in the signal ratio in the repeat runs, not every such curve was filed as active; the % refers to the signal ratio). Particulars: HCT-116 p53RE-bla reporter, beta-lactamase FRET ratio, 16 h; series mostly up to 66 µM. Put shortly:
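16 h compound exposure (37 C) of p53 response element–bla cells, preceded by 5 h recovery at 37 C/5% CO2; read-out via LiveBLAzer B/G FRET substrate, 2 h RT, fluorescence intensity.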
(Quantitative high-throughput screening tests each substance at several concentrations.)
For `CCCCCl`, the Potency result is “inactive”.
Turning to `OC(c1ccc(F)cc1)(c1cncnc1)c1ccccc1Cl` (stereo unspecified), the Potency result was “inactive”.
Still for that read-out and setting: then `Cc1nnc2n1-c1sc(CCC(=O)N3CCOCC3)cc1C(c1ccccc1Cl)=NC2`, with “inactive”; and `CCC(CC)(CNC(=O)CCCO)c1cccc(OC)c1`, with “inactive”.
As for `CC[C@@H](CO)NC(=O)[C@@H]1C=C2c3cccc4[nH]cc(c34)C[C@H]2N(C)C1`, the Potency result was “inactive”.
On the same count and under the same terms, then `CC(C)C(=O)Cl`, with “inactive”.
The same measure, in the same setting: the entry for `CN(C)c1ccc(N)cc1` is “inactive”.
The same measure, in the same setting: the entry for `CCOc1ccc(C(C)(C)COCc2cccc(Oc3ccccc3)c2)cc1` is “inactive”; for `CCOP(=S)(OCC)Oc1cc(C)nc(N(CC)CC)n1` it is “inactive”; for `C[C@@H]1CC2=CC(=O)CC[C@@H]2[C@H]2CC[C@@]3(C)[C@@H](CC[C@]3(C)O)[C@@H]21` it is “inactive”.
As to `COC(=O)c1ccccc1S(=O)(=O)NC(=O)N(C)c1nc(C)nc(OC)n1`, the Potency result was “inactive”.
Still for that read-out and setting: then `CC(Cc1ccccc1)NCc1ccccc1Cl` (stereo unspecified), with “inactive”; and `C=C1C[C@@H]2[C@H](CC[C@]3(C)C(=O)CC[C@@H]23)[C@@]2(C)C=CC(=O)C=C12`, with “inactive”; and `C=CCOC(C)=O`, with “inactive”.

A further experiment addresses 5-hydroxytryptamine receptor 2A (Homo sapiens) (UniProt P28223). In words: 5-hydroxytryptamine receptor 2A (HTR2A) small molecule antagonists, cell-based qHTS assay (AID 1963586). Further: nearly all actives have a fitted effect of over 45% in size. Particulars: HTR2A-CHO cells, DOI-induced calcium flux, fluorescence; series mostly up to 61.5 µM. In outline:
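CHO cells stably expressing human HTR2A were plated for 18 h at 37 C, then loaded with calcium dye for 1 h. Compounds were preincubated 5 min at room temperature before DOI (4 nM solution) was added. Kinetic fluorescence was read for 3 min.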
On to `C=COC(C)=O`, for which the Potency entry was “inactive”.
As to `CCCCCl`, the Potency entry is “inactive”.
For the molecule `OC(c1ccc(F)cc1)(c1cncnc1)c1ccccc1Cl` (stereo unspecified), the Potency result was “inactive”.
On the same count and under the same terms, then `CCOC(=O)OC1=C(c2cc(C)ccc2C)C(=O)NC12CCC(OC)CC2` (stereo unspecified), with “inactive”; and `NNCCO`, with “inactive”; and `C[N+]1(C)[C@@H]2CC[C@H]1CC(OC(=O)C(CO)c1ccccc1)C2` (stereo partly specified), with “inactive”.
With `Nc1c(Br)cc(Br)c2c1C(=O)c1ccccc1C2=O`, the activity, negative = inhibition is 6.3% [at 12.7 µM] (inactive).
Consider `O=S(=O)(Cl)c1ccccc1`, for which the Potency entry is “inactive”.
The same measure, in the same setting: the entry for `O=Cc1ccc2c(c1)OCO2` is “inactive”; for `CCN(CC)C(=S)[S-].CCN(CC)C(=S)[S-].[Zn+2]` it is “inactive”; for `CC(Oc1cccc(Cl)c1)C(=O)O` (stereo unspecified) it is “inactive”.
The same measure, in the same setting: the entry for `N#CC(CCc1ccc(Cl)cc1)(Cn1cncn1)c1ccccc1` (stereo unspecified) is “inactive”; for `CCCSP(=S)(OCC)Oc1ccc(Cl)cc1Cl` (stereo unspecified) it is “inactive”.
Same read-out and setting: the entry for `CCC(CC)(CNC(=O)CCCO)c1cccc(OC)c1` is “inactive”; for `CC(C)(C)c1cc([N+](=O)[O-])cc([N+](=O)[O-])c1O` it is “inactive”.
`Cc1cnc2c(C(=O)O)c(Cl)ccc2c1`: the Potency entry was “inactive”.
Still for that read-out and setting: then `CC(C)C(=O)Cl`, with “inactive”; and `CN(C)c1ccc(N)cc1`, with “inactive”; and `CCOc1ccc(C(C)(C)COCc2cccc(Oc3ccccc3)c2)cc1`, with “inactive”.
On the same count and under the same terms, the entry for `O=[Se]=O` is “inactive”; for `CCOCn1c(-c2ccc(Cl)cc2)c(C#N)c(Br)c1C(F)(F)F` it is “inactive”.
Still for that read-out and setting: then `O=C(N[C@H]1N=C(c2ccccc2F)c2cccc3c2N(CC3)C1=O)c1cc2ccccc2[nH]1`, with “inactive”; and `N#Cc1cc(I)c(O)c(I)c1`, with “inactive”.
Regarding `Nc1ccc2c(c1)Cc1ccccc1-2`, the Potency entry is “inactive”.
Still for that read-out and setting: then `C[C@@H]1CC2=CC(=O)CC[C@@H]2[C@H]2CC[C@@]3(C)[C@@H](CC[C@]3(C)O)[C@@H]21`, with “inactive”; and `CC(Cc1ccccc1)NCc1ccccc1Cl` (stereo unspecified), with “inactive”.
Same read-out and setting: then `CC(C)(C)c1ccc(CSc2cnn(C(C)(C)C)c(=O)c2Cl)cc1`, with “inactive”; and `CNN`, with “inactive”; and `C=C1C[C@@H]2[C@H](CC[C@]3(C)C(=O)CC[C@@H]23)[C@@]2(C)C=CC(=O)C=C12`, with “inactive”.
Same read-out and setting: then `C=CCOC(C)=O`, with “inactive”; and `Cc1ccc(-c2c(Cl)nc(C#N)n2S(=O)(=O)N(C)C)cc1`, with “inactive”; and `FC(F)OC(F)(F)C(F)Cl` (stereo unspecified), with “inactive”.

The target is the same in the next experiment. In words: 5-hydroxytryptamine receptor 2A (HTR2A) small molecule agonists, cell-based qHTS assay (AID 1963587). Further: nearly all actives have a fitted effect of over 30% in size. Further: potency means the concentration at half of the fitted maximal effect. Conditions: HTR2A-CHO cells, calcium flux fluorescence, agonist mode; series mostly up to 76.8 µM. In outline: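 Kinetic calcium-flux fluorescence (2 min, 1 sec intervals) after compound addition in agonist mode. HTR2A-CHO cells were cultured 18 h, then dye-loaded 1 h at 37 C.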
`C=COC(C)=O`: the Potency entry is “inactive”.
Still for that read-out and setting: the entry for `CCCCCl` is “inactive”; for `OC(c1ccc(F)cc1)(c1cncnc1)c1ccccc1Cl` (stereo unspecified) it is “inactive”; for `CCOC(=O)OC1=C(c2cc(C)ccc2C)C(=O)NC12CCC(OC)CC2` (stereo unspecified) it is “inactive”.
Consider `NNCCO`, for which the Potency entry was “inactive”.
The same measure, in the same setting: the entry for `C[N+]1(C)[C@@H]2CC[C@H]1CC(OC(=O)C(CO)c1ccccc1)C2` (stereo partly specified) is “inactive”.
On to `Nc1c(Br)cc(Br)c2c1C(=O)c1ccccc1C2=O`, for which the activation is -1.81% [at 15.9 µM] (inactive).
With `O=S(=O)(Cl)c1ccccc1`, the Potency result is “inactive”.
As to `Cc1nnc2n1-c1sc(CCC(=O)N3CCOCC3)cc1C(c1ccccc1Cl)=NC2`, the Potency result was “inactive”.
Regarding `CCN(CC)C(=S)[S-].CCN(CC)C(=S)[S-].[Zn+2]`, the Potency was 19.3 µM (active).
In the case of `CC(Oc1cccc(Cl)c1)C(=O)O` (stereo unspecified), the Potency result was “inactive”.
Still for that read-out and setting: the entry for `N#CC(CCc1ccc(Cl)cc1)(Cn1cncn1)c1ccccc1` (stereo unspecified) is “inactive”.
On the same count and under the same terms, then `CCCSP(=S)(OCC)Oc1ccc(Cl)cc1Cl` (stereo unspecified), with “inactive”; and `CCC(CC)(CNC(=O)CCCO)c1cccc(OC)c1`, with “inactive”.
The same measure, in the same setting: then `CC(C)(C)c1cc([N+](=O)[O-])cc([N+](=O)[O-])c1O`, with “inactive”.
For the molecule `Cc1cnc2c(C(=O)O)c(Cl)ccc2c1`, the Potency entry was “inactive”.
Same read-out and setting: the entry for `CC(C)C(=O)Cl` is “inactive”; for `CN(C)c1ccc(N)cc1` it is “inactive”.
Consider `CCOc1ccc(C(C)(C)COCc2cccc(Oc3ccccc3)c2)cc1`, for which the Potency result is “inactive”.
The same measure, in the same setting: the entry for `CCOCn1c(-c2ccc(Cl)cc2)c(C#N)c(Br)c1C(F)(F)F` is “inactive”.
On the same count and under the same terms, then `O=C(N[C@H]1N=C(c2ccccc2F)c2cccc3c2N(CC3)C1=O)c1cc2ccccc2[nH]1`, with “inactive”.
In the case of `N#Cc1cc(I)c(O)c(I)c1`, the Potency entry was “inactive”.
The same measure, in the same setting: the entry for `CCC1(C2=NCCN2)Cc2ccccc2O1` (stereo unspecified) is “inactive”.
Take `ClSC(Cl)(Cl)Cl`: the Potency result was “inactive”.
On to `CCOP(=S)(OCC)Oc1cc(C)nc(N(CC)CC)n1`, for which the Potency entry was “inactive”.
For `Nc1ccc2c(c1)Cc1ccccc1-2`, the Potency result is “inactive”.
Same read-out and setting: the entry for `C[C@@H]1CC2=CC(=O)CC[C@@H]2[C@H]2CC[C@@]3(C)[C@@H](CC[C@]3(C)O)[C@@H]21` is “inactive”.
Same read-out and setting: the entry for `COC(=O)c1ccccc1S(=O)(=O)NC(=O)N(C)c1nc(C)nc(OC)n1` is “inactive”; for `CC(Cc1ccccc1)NCc1ccccc1Cl` (stereo unspecified) it is “inactive”; for `CC(C)(C)c1ccc(CSc2cnn(C(C)(C)C)c(=O)c2Cl)cc1` it is “inactive”.
On the same count and under the same terms, then `CNN`, with “inactive”; and `C=C1C[C@@H]2[C@H](CC[C@]3(C)C(=O)CC[C@@H]23)[C@@]2(C)C=CC(=O)C=C12`, with “inactive”.
As for `C=CCOC(C)=O`, the Potency entry is “inactive”.
For `Cc1ccc(-c2c(Cl)nc(C#N)n2S(=O)(=O)N(C)C)cc1`, the Potency result was “inactive”.
On the same count and under the same terms, the entry for `FC(F)OC(F)(F)C(F)Cl` (stereo unspecified) is “inactive”.
